Here are results for 8 molecules from PubChem BioAssay (NCI).

Each structure is given as a SMILES string. Compounds without any hit were thinned out: in the full panel of roughly 83,000, 20% have a hit.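 How to read the values: 0–100, growth inhibition (40 = 60% inhibited); 0, no net growth; -100 to 0, cell death (-40 = 40% of starting cells died; -100 = all dead).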 Unmarked numbers belong to inactive results. Active and inactive are the calls of the source. The calls were made as follows: active = growth percent below 10; inactive = the rest.

Test systems include NCI-H23 lung; NCI-H226 lung; NCI-H322M lung; HOP-62 NSCLC; NCI-H460 lung; HOP-92 NSCLC; NCI-H522 lung; A549/ATCC NSCLC; 786-0 renal; COLO 205 colon; DU-145 prostate; K-562 leukemia; MALME-3M melanoma; MDA-MB-231 breast; RXF 393 renal; SF-268 CNS; SF-295 CNS; SF-539 CNS; UACC-257 melanoma; M14 melanoma.
What all share (experiment): NCI-60 one-dose screen, 48 h (100 = growth as untreated, 0 = no growth, -100 = all killed)
Holding throughout (conditions): 10 µM unless noted

As for `CNc1ccc(NC)c2c1C(=O)c1ccccc1C2=O`, the growth with NCI-H23 lung was 70.1%; with NCI-H226 lung, 79.1%; with NCI-H322M lung, 84%; in the experiment on HOP-62 NSCLC, 87%; in the experiment on NCI-H460 lung it was 91%; in the experiment with HOP-92 NSCLC it was 78.3%. Moreover, the growth with NCI-H522 lung is 97.1%; with A549/ATCC NSCLC, 100%; in the experiment on 786-0 renal it was 92.1%; with COLO 205 colon it was 108%; with DU-145 prostate, 92.6%; in the experiment with K-562 leukemia, 96%. The growth with MALME-3M melanoma is 120%; with MDA-MB-231 breast, 77.2%; with RXF 393 renal, 75%; with SF-268 CNS, 76.4%; with SF-295 CNS it was 65.9%; in the experiment with SF-539 CNS it was 56%. The growth in the experiment with UACC-257 melanoma was 85.2%; with M14 melanoma, 113%.
`NC(=S)Nc1cccc(O)c1`: the growth in the experiment on NCI-H23 lung is 90.6%; in the experiment with NCI-H226 lung, 96.9%; in the experiment with NCI-H322M lung, 88.9%; in the experiment with HOP-62 NSCLC it was 89.8%; in the experiment on NCI-H460 lung, 104%; with HOP-92 NSCLC, 98.9%. In addition, the growth in the experiment with NCI-H522 lung is 93.1%; in the experiment with A549/ATCC NSCLC, 99.8%; in the experiment with 786-0 renal it was 100%; with COLO 205 colon it was 129%; in the experiment on DU-145 prostate, 121%; with K-562 leukemia it was 106%. Besides, the growth is 102% in the experiment with MALME-3M melanoma; 96.7% in the experiment on MDA-MB-231 breast; 120% in the experiment with RXF 393 renal; 109% with SF-268 CNS; 100% with SF-295 CNS; 95.8% with SF-539 CNS. For the same molecule, the growth in the experiment on UACC-257 melanoma is 92.9%; with M14 melanoma, 98.4%.
Turning to `Cc1ccc2nc3ccccc3c(NCc3ccccc3)c2c1`, the growth is 35.8% in the experiment with NCI-H23 lung; 49.8% in the experiment with NCI-H226 lung; 40.8% with NCI-H322M lung; 43.5% with HOP-62 NSCLC; 17.1% with NCI-H460 lung; -6.69% (active) in the experiment with HOP-92 NSCLC. The growth is 37% in the experiment on NCI-H522 lung; 40.2% in the experiment with A549/ATCC NSCLC; 34.3% in the experiment with 786-0 renal; 8.06% (active) in the experiment on COLO 205 colon; 35.8% in the experiment on DU-145 prostate; 10.9% in the experiment with K-562 leukemia. Further, the growth in the experiment on MALME-3M melanoma was 55.2%; in the experiment with MDA-MB-231 breast, 35.8%; in the experiment with RXF 393 renal it was 1.32% (active); in the experiment on SF-268 CNS, 69%; with SF-295 CNS it was 28.1%; in the experiment on SF-539 CNS it was 23.2%. In addition, the results for the growth with UACC-257 melanoma and with M14 melanoma were 56.6% and 45.6%, respectively.
Regarding `CN(C)c1ccc(-c2ccc3[nH]c(=O)nc(-c4ccccc4)c3c2)cn1`, the growth in the experiment with NCI-H23 lung is 62.1%; with NCI-H226 lung it was 66.6%; with NCI-H322M lung, 77.5%; in the experiment on HOP-62 NSCLC, 63%; with NCI-H460 lung, 18.3%; in the experiment with HOP-92 NSCLC, 59.1%. Moreover, the growth in the experiment on NCI-H522 lung was 19.2%; in the experiment with A549/ATCC NSCLC, 58.3%; with 786-0 renal it was 44.5%; in the experiment on COLO 205 colon, 37.1%; in the experiment on DU-145 prostate, 65.1%; with K-562 leukemia it was 7.91% (active). Besides, the growth was 51.2% in the experiment on MALME-3M melanoma; 44.6% in the experiment on MDA-MB-231 breast; 64.5% with RXF 393 renal; 55.5% in the experiment with SF-268 CNS; 39.5% with SF-295 CNS; 28.3% in the experiment on SF-539 CNS. In addition, the growth with UACC-257 melanoma was 80.8%; with M14 melanoma, 13.7%.
`N#Cc1c2c(nn(-c3ccccc3)c1=O)C(O)=C([N+](=O)[O-])C(c1ccccc1)C2` (stereo not given): the growth is 86% in the experiment with NCI-H23 lung; 102% with NCI-H226 lung; 93.1% in the experiment on NCI-H322M lung; 78.3% in the experiment with HOP-62 NSCLC; 91.6% in the experiment on NCI-H460 lung; 76% in the experiment with HOP-92 NSCLC. Also, the growth with NCI-H522 lung was 77.8%; in the experiment on A549/ATCC NSCLC it was 93.4%; in the experiment with 786-0 renal, 58%; in the experiment with COLO 205 colon, 99.4%; with DU-145 prostate, 26.2%; in the experiment with K-562 leukemia, 41%. In addition, the growth in the experiment with MALME-3M melanoma was 86.1%; in the experiment with MDA-MB-231 breast, 71.1%; in the experiment on RXF 393 renal, 49.7%; in the experiment on SF-268 CNS, 88%; in the experiment on SF-295 CNS, 98.9%; in the experiment on SF-539 CNS, 83%. For the same molecule, the growth with UACC-257 melanoma is 87.7%; in the experiment with M14 melanoma it was 86.1%.
As to `CCOC(CN=Cc1cc(C)c2[nH]c3ccccc3c2c1C)OCC`, the growth is 97.7% in the experiment on NCI-H23 lung; 6.9% (active) in the experiment with NCI-H226 lung; 113% in the experiment with NCI-H322M lung; 102% in the experiment with HOP-62 NSCLC; 83.1% in the experiment on NCI-H460 lung; 115% in the experiment on HOP-92 NSCLC. Moreover, the growth in the experiment with NCI-H522 lung is 113%; in the experiment on A549/ATCC NSCLC, 102%; in the experiment with 786-0 renal, 93.2%; with COLO 205 colon, 107%; with DU-145 prostate it was 101%; with K-562 leukemia, 95.1%. The growth in the experiment with MALME-3M melanoma was 124%; in the experiment on MDA-MB-231 breast, 108%; in the experiment on RXF 393 renal, 102%; in the experiment with SF-268 CNS it was 92.5%; with SF-295 CNS, 92.4%; with SF-539 CNS, 100%. For the same molecule, the growth is 90.3% with UACC-257 melanoma and 94.4% in the experiment on M14 melanoma.
For the molecule `CCc1c2c(nc3ccc(OC(=O)NCc4ccc(B5OC(C)(C)C(C)(C)O5)cc4)cc13)-c1cc3c(c(=O)n1C2)COC(=O)[C@]3(O)CC`, the growth was -28.3% (active) in the experiment with NCI-H23 lung; -65.4% (active) with NCI-H226 lung; 5.73% (active) in the experiment on NCI-H322M lung; -5.68% (active) with HOP-62 NSCLC; -16.7% (active) in the experiment on NCI-H460 lung; 8.05% (active) with HOP-92 NSCLC. The growth in the experiment with NCI-H522 lung was -23.2% (active); with A549/ATCC NSCLC it was 4.61% (active); with 786-0 renal it was 6.78% (active); in the experiment with COLO 205 colon, 7.58% (active); in the experiment on DU-145 prostate, 3.45% (active); in the experiment on K-562 leukemia, 10.8%. For the same molecule, the growth in the experiment with MALME-3M melanoma was -44.1% (active); with MDA-MB-231 breast, 13%; in the experiment with RXF 393 renal, -61.9% (active); in the experiment with SF-268 CNS, -5.02% (active); in the experiment with SF-295 CNS it was -0.543% (active); in the experiment with SF-539 CNS, -47.1% (active). In addition, the growth was -44.5% (active) in the experiment on UACC-257 melanoma and -16.1% (active) in the experiment on M14 melanoma.
Take `CC(C)C(NC(=O)C1(NC(=O)OCc2ccccc2)CCCC1)C(=O)O` (stereo not given): the growth with NCI-H23 lung was 99.6%; in the experiment with NCI-H226 lung, 104%; in the experiment with NCI-H322M lung, 106%; in the experiment with HOP-62 NSCLC, 119%; with NCI-H460 lung, 100%; in the experiment on HOP-92 NSCLC it was 92%. Also, the growth with NCI-H522 lung was 88.9%; in the experiment with A549/ATCC NSCLC, 106%; in the experiment with 786-0 renal, 104%; with COLO 205 colon, 107%; in the experiment on DU-145 prostate, 118%; with K-562 leukemia, 91.7%. Besides, the growth in the experiment on MALME-3M melanoma was 111%; with MDA-MB-231 breast, 105%; in the experiment with RXF 393 renal it was 134%; in the experiment on SF-268 CNS it was 111%; in the experiment with SF-295 CNS, 112%; in the experiment with SF-539 CNS it was 111%. In addition, the growth in the experiment with UACC-257 melanoma was 89.2%; in the experiment with M14 melanoma it was 102%.
